Test results published in the supplement of paper PMC6555819.

Columns and labels:
Test in all cases: PBM binding z-score (relative to random genomic background probes); higher = stronger binding; sequences stand for … in GC…GCGATTGACAGCGTAGAATGAAGG
[1] = system: PPARg:RXRa DBDmut IVT, anti-RXR (DBD mutation: RXRa K156A/R161A, NR concentration 270 nM, RXRa partner concentration 90 nM)
Method in brief: (§1)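 Each nuclear receptor dimer, without ligand, was incubated for 1 h on custom Agilent 4×180K protein-binding microarrays. Binding was detected with antibodies against each partner (one per run), and scanned fluorescence was regression-normalized. The binding z-scores are referenced to random human genomic background probes.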

[2] = system: PPARg:RXRa IVT, anti-PPARg (NR concentration 270 nM, RXRa partner concentration 90 nM)
Method in brief: as §1

[3] = system: PPARg DBDmut:RXRa IVT, anti-PPARg (DBD mutation: PPARg1 K132A/R137A, NR concentration 270 nM, RXRa partner concentration 90 nM)
Method in brief: as §1

[4] = system: PPARg DBDmut IVT, anti-PPARg (DBD mutation: PPARg1 K132A/R137A, NR concentration 270 nM)
Method in brief: as §1

[5] = system: PPARg homodimer (NR concentration 180 nM)
Method in brief: as §1

[6] = system: PXR:RXRa (NR concentration 270 nM, RXRa partner concentration 90 nM)
Method in brief: as §1

[7] = system: PXR homodimer (NR concentration 270 nM)
Method in brief: as §1

[8] = system: RARa:RXR (NR concentration 270 nM, RXRa partner concentration 90 nM)
Method in brief: as §1

[9] = system: RARa homodimer (NR concentration 270 nM)
Method in brief: as §1

[10] = system: RARb:RXRa (NR concentration 270 nM, RXRa partner concentration 90 nM)
Method in brief: as §1

[11] = system: RARb homodimer (NR concentration 270 nM)
Method in brief: as §1

[12] = system: RARg:RXRa (NR concentration 270 nM, RXRa partner concentration 90 nM)
Method in brief: as §1

[13] = system: RARg homodimer (NR concentration 270 nM)
Method in brief: as §1

[14] = system: RXRa DBDmut IVT, anti-RXR (DBD mutation: RXRa K156A/R161A, NR concentration 90 nM)
Method in brief: as §1

[15] = system: RXRa homodimer (NR concentration 180 nM)
Method in brief: as §1

[16] = system: THRa:RXRa (NR concentration 90 nM, RXRa partner concentration 90 nM)
Method in brief: as §1

[17] = system: THRa homodimer (NR concentration 90 nM)
Method in brief: as §1

[18] = system: VDR homodimer (NR concentration 270 nM)
Method in brief: as §1

| Sequence | PBM binding z-score [1] | PBM binding z-score [2] | PBM binding z-score [3] | PBM binding z-score [4] | PBM binding z-score [5] | PBM binding z-score [6] | PBM binding z-score [7] | PBM binding z-score [8] | PBM binding z-score [9] | PBM binding z-score [10] | PBM binding z-score [11] | PBM binding z-score [12] | PBM binding z-score [13] | PBM binding z-score [14] | PBM binding z-score [15] | PBM binding z-score [16] | PBM binding z-score [17] | PBM binding z-score [18] |
| --- | --- | --- | --- | --- | --- | --- | --- | --- | --- | --- | --- | --- | --- | --- | --- | --- | --- | --- |
| CCTCAGAGGACAGAAGGTCAGAGCTGTCCGCTTT | 0.0276 | 0.424 | -0.801 | -2.11 | 1.69 | 1.66 | -0.179 | 2.01 | 0.177 | 3.41 | 3.51 | 3.95 | 3.91 | 0.625 | 2.1 | 1.95 | -0.0422 | 0.12 |
| CATACTAGGTCACCGGAAGGTCAAAGTCCGCATG | 7.07 | 8.03 | 4.35 | 1.99 | 7.45 | 5.88 | 2.1 | 7.25 | 2.75 | 5.21 | 5.62 | 8.44 | 7.45 | 2.21 | 6.33 | 4.43 | 3.31 | 3.9 |
| CGAATTAGGTCATCCAGGACAGTGAATACATTGA | 8.48 | 8.35 | 3.83 | 2.81 | 2.25 | 2.36 | 1.3 | 2.86 | 1.08 | 4.14 | 3.34 | 4.29 | 5.18 | 2.45 | 3.1 | 4.01 | 2.77 | 2.04 |
| ACTTGCAGGCCAAGTTTGGGTCACTCAAACAAAG | 2.37 | 1.92 | 0.338 | 0.0722 | 0.632 | 0.858 | -0.0999 | 1.61 | -0.63 | 2.05 | 2.46 | 2.6 | 1.88 | 0.31 | 1.01 | 2.53 | 1.22 | 0.527 |
| ACCATTAGTTGACTTAGGGCAACCGATACGACGC | 0.771 | 0.653 | 0.856 | -0.189 | 0.706 | 0.147 | 0.618 | 0.916 | 0.526 | 0.973 | 1.34 | 0.733 | 0.851 | 0.744 | 0.478 | 1.61 | 0.915 | 0.163 |
| CCTACTGGGCCCTCAGGTCATTGATATCAACGTT | -0.0673 | 1.11 | -0.224 | -0.58 | 0.88 | 1.43 | 0.581 | 1.64 | 0.179 | 1.4 | 2 | 1.1 | 0.939 | -0.149 | 0.755 | 3 | 2.78 | 1.17 |
| CAAACTAGGACACCGGAAGGTCAAAGTCCGCATG | 6.39 | 6.49 | 2.4 | 2.63 | 2.78 | 3.89 | 1.68 | 4.36 | 1.36 | 3.59 | 4.14 | 4.12 | 3.83 | 0.721 | 3.58 | 3.71 | 2.1 | 2.92 |
| ATCGAAAGGTCGACGAGGTGAGCATACACCGTTT | 0.211 | 2.48 | 1.06 | 0.825 | 1.88 | 2.91 | 0.446 | 3.9 | 0.74 | 3.9 | 2.94 | 4.4 | 4.53 | 1 | 4.49 | 3.75 | 1.18 | 0.518 |
| TCTATTTGTTGAAGGGCAACCGACGAGTCCGTTT | 2.54 | 1.08 | 1.34 | 1.56 | 1.38 | 1 | 1.16 | 0.596 | 2.02 | 1.68 | 1.57 | 0.705 | 1.07 | 1.55 | 0.578 | 0.482 | 0.62 | 1.92 |
| AGAATGAGGTTAAGATCATGGAAACAGAATACAT | 2.36 | 2.7 | 1.78 | 1.04 | 0.572 | 1.24 | 0.274 | 1.79 | 0.586 | 1.68 | 0.492 | 1.94 | 1.49 | 0.788 | 2.62 | 2.2 | 0.477 | 0.212 |
| AATACAAGGTCACTAGGCCAGAGTAGGTACGAAT | 4.85 | 6.56 | 2.9 | 1.98 | 3.01 | 3.63 | 0.919 | 4.05 | 1.19 | 5.31 | 4.18 | 5.73 | 6.29 | 3.29 | 5.53 | 3.95 | 2.4 | 2.75 |
| AATACAGGGTCACTAGGCCAGAGTAGGTACGAAT | 3.83 | 5.94 | 2.04 | 1.71 | 2.24 | 3.28 | 0.432 | 4.51 | 0.176 | 4.39 | 3.61 | 5.13 | 4.83 | 2.83 | 5.52 | 3.38 | 1.27 | 2.5 |
| ATATGTAGGCTAGCTGGGGTCATTCAGACTAGGC | 4.55 | 3.66 | 1.11 | 0.266 | 1.81 | 5.32 | 2.19 | 5.28 | 0.344 | 2.28 | 3.02 | 3.59 | 1.99 | 1.43 | 4.96 | 4.2 | 2.76 | 3.63 |
| AGAACGAGGGCAATGAGTTTATAGCACGGGTGGC | 3.6 | 2.75 | 0.304 | -0.00705 | -0.116 | 4.31 | 12.1 | 0.403 | -0.186 | 2.44 | 1.18 | 1.27 | 1.88 | 2.91 | 0.965 | 0.983 | -0.489 | 5.83 |
